# From PubChem BioAssay
# Activity calls are given as the source filed them.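 Rule for the calls, unless noted: active = inhibition of the reporter signal at or above 50%; inactive = inhibition below 50%.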
# Assays:
# [1] = inhibitors of TNFa-induced NFkB p65 translocation, primary screen, imaging, HUVEC, MLSMR starter and 10KST1 sets (AID 438;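 active = inhibition above 20% together with a positive visual image hit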;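 note: compound added about 3h40 before a 20 min TNFalpha stimulation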;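 for inhibition: signal is the nuclear over cytoplasmic p65 intensity ratio per well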); conditions: HUVEC TNFa-induced p65 nuclear translocation; cell count: measured here: nuclei count (cytotoxicity indicator), at 2.08 µM; inhibition: at 2 µM, stronger effect = higher value, 0% TNFa-plus-vehicle, 100% no-TNFa wells
# [2] = inhibitors of mutant huntingtin aggregation, primary screen, imaging, exon1htt(103Q)mCFP cells, high-content imaging (AID 483;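 active = visual image review flags a hit and inhibition of aggregation exceeds 20%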;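 note: compound exposure lasted 3 days before fixation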;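 for nuclei count: percent of the per-plate median nuclei count of sample wells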); conditions: exon1htt(103Q)mCFP cell line, aggregate imaging, at 2 µM; inhibition of aggregation: stronger effect = higher value; nuclei count: measured here: cell count, toxicity
# [3] = inhibitors of E-selectin induction by TNFa, primary screen, imaging, HUVEC, immunofluorescence, MLSMR starter and 10KST1 sets (AID 487;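 active = visually confirmed hit in the image check and inhibition above 20%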;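 for inhibition: signal is fraction of cell area covered by stained E-selectin grains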;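 for nuclei count: 100% = median nuclei count of all wells on the same plate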); conditions: HUVEC TNFalpha-induced E-selectin immunofluorescence imaging, at 2 µM; inhibition: stronger effect = higher value; nuclei count: measured here: cell number, toxicity
# [4] = molecular target: Voltage-gated potassium channel subunit beta-2 (Rattus norvegicus) (UniProt P62483); assay: KvBeta enzyme negative modulators, primary screen, biochemical, NADPH fluorescence (AID 622;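 active = fluorescence slope higher than the sample average by over 3 SD, cut at about -0.22 in these data, passing the limit was not always enough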;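 note: slope of raw intensity against log time taken from 70 to 1610 s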); conditions: recombinant KvBeta, 4-cyanobenzaldehyde reduction, at 10 µM, stronger effect = higher value
# [5] = molecular target: Voltage-gated potassium channel subunit beta-2 (Rattus norvegicus) (UniProt P62483); assay: KvBeta positive modulators, primary screen, biochemical, NADPH fluorescence (AID 623;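 active = NADPH fluorescence slope more negative than the mean of all samples by about 3 SD, 99.7% confidence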;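 note: fluorescence intensity change per second fitted from 20 to 320 s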); conditions: Recombinant KvBeta, NADPH fluorescence decrease slope, 10 min; at 10 µM; stronger effect = lower value
# [6] = molecular target: Alpha-2C adrenergic receptor (Homo sapiens) (UniProt P18825); assay: modulators of alpha2C/GIRK thallium flux, primary screen, cell-based, HEK293 alpha2C/GIRK1/2 (AID 624;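 active = fluorescence slope after compound addition differing from the mean of all screened samples at 99.7% confidence, in either direction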;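 note: slope of fluorescence ratio to pre-addition baseline per second over 15 to 24 s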); conditions: thallium flux BTC fluorescence, at 10 µM, actives lie on both sides
# [7] = inhibitors of Sendai virus-induced IRF3 signaling, primary screen, TLR/RLR signaling modifier project, cell-based, Sendai virus stimulus, luciferase, 10K MLSCN set (AID 602276;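 active = inhibition at or above 50% at 10 µM; inactive = inhibition below 50%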;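 note: firefly luciferase from ISG56 promoter only with Renilla not read in this screen; 0% = Sendai virus plus DMSO and 100% = medium plus DMSO without virus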); conditions: HEK293 RL24 IRF3 luciferase reporter, at 10 µM, stronger effect = higher value
# [8] = inhibitors of poly I:C-induced TLR3 signaling, primary screen, cell-based, poly I:C stimulus, luciferase, 10K MLSCN set (AID 602277); conditions: HEK293-TLR3 RL24 IRF3 luciferase reporter, at 10 µM, stronger effect = higher value
# Chain of Voltage-gated potassium channel subunit beta-2 (Rattus norvegicus) (P62483 whole entry, looked up): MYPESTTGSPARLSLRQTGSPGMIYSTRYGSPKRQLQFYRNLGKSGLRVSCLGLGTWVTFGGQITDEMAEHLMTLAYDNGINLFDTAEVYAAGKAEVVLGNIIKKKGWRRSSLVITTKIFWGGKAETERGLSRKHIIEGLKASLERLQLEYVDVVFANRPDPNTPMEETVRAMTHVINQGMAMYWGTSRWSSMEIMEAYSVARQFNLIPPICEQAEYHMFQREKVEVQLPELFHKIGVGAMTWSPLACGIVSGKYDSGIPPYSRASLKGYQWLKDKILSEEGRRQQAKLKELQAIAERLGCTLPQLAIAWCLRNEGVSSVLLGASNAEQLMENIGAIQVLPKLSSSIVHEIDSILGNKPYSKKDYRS
# Chain of Alpha-2C adrenergic receptor (Homo sapiens) (P18825 whole entry, looked up): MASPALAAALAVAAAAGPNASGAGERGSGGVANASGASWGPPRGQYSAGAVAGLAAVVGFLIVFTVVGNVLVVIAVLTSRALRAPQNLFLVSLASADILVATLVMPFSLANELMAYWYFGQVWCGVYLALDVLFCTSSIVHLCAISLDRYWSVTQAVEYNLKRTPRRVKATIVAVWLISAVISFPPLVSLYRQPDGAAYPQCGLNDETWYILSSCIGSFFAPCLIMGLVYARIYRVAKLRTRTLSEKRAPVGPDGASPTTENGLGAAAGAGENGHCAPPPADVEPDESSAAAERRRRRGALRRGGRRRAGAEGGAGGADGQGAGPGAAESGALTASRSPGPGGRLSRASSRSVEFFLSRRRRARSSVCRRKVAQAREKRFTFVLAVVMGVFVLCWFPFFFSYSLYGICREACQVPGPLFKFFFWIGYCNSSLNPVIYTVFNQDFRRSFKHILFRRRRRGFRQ
SMILES,cell count [1],inhibition [1],inhibition of aggregation [2],nuclei count [2] [%],inhibition [3],nuclei count [3] [%],fluorescence slope [4],NADPH fluorescence slope [5],slope [6],inhibition [7],inhibition [8]
O=C1C/C(=C/NCc2ccccc2)C(=O)N1,464,-7.4% (inactive),22.7% (inactive),67.6,-106% (inactive),95.9,-0.423 (inactive),-2.2e-05 (inactive),0.0024 (inactive),4.55% (inactive),30.7% (inactive)
CCn1c(CNc2ccc(OC)cc2)nnc1SCC(=O)c1ccc(OC)cc1,544,-16.9% (inactive),1.8% (inactive),100,-101% (inactive),107,-0.502 (inactive),7.7e-06 (inactive),0.00516 (inactive),10% (inactive),14.7% (inactive)
CCN1CCN(c2nc(C)nc3c2sc(=S)n3C)CC1,640,-4.8% (inactive),7.2% (inactive),82.9,-24.6% (inactive),109,-0.587 (inactive),-2.8e-05 (inactive),0.00433 (inactive),-3.52% (inactive),18% (inactive)
CC(C)N(Cc1nc(-c2ccccc2)no1)C(=O)CCCN1C(=O)c2ccccc2C1=O,475,-9.3% (inactive),-7.3% (inactive),112,-78.3% (inactive),158,-0.53 (inactive),-8.9e-06 (inactive),0.00616 (inactive),4.76% (inactive),3.27% (inactive)
CCOC(=O)c1sc(NC(=O)COC(=O)Cn2cnc3ccccc32)c(C(=O)OCC)c1C,398,4.3% (inactive),2.6% (inactive),90.6,-109% (inactive),115,-0.613 (inactive),-3e-05 (inactive),0.00913 (inactive),13.7% (inactive),-7.45% (inactive)
O=C(NCc1nc2ccccc2[nH]1)c1ccco1,440,0.8% (inactive),1.3% (inactive),113,-228% (inactive),140,-0.38 (inactive),-5.6e-05 (inactive),0.00592 (inactive),-2.68% (inactive),-21.9% (inactive)
COc1ccc(-c2nc(CS(=O)CC(=O)N3CCCC3)c(C)o2)cc1 (centres undefined),465,2.6% (inactive),6.1% (inactive),100,-51.5% (inactive),100,-0.482 (inactive),-3.2e-05 (inactive),0.006 (inactive),26% (inactive),5.74% (inactive)
Cc1cc(N2CCN(C)CC2)nc(N2CCOCC2)n1,692,-9.4% (inactive),-6.8% (inactive),125,-24.5% (inactive),109,-0.425 (inactive),-4.1e-05 (inactive),0.00311 (inactive),-2.65% (inactive),25.9% (inactive)
COc1ccc(CCNC(=O)CSc2nnnn2-c2ccccc2OC)cc1OC,681,-1.1% (inactive),1.5% (inactive),106,-10.8% (inactive),109,-0.531 (inactive),-5.1e-05 (inactive),0.00687 (inactive),15.3% (inactive),31.8% (inactive)
CC(=O)c1c(C)nn(CC(O)COc2ccc3c(c2)CCC3)c1C (centres undefined),751,-4.3% (inactive),7.3% (inactive),97.4,-169% (inactive),126,-0.435 (inactive),4e-05 (inactive),0.00662 (inactive),-13.5% (inactive),-41.8% (inactive)
CCN1CCN(C(=O)c2cn(CC)c3ccc(S(=O)(=O)N(C)C)cc3c2=O)CC1,639,1.3% (inactive),12.4% (inactive),100,-30% (inactive),107,-0.59 (inactive),-3.2e-05 (inactive),0.00681 (inactive),7.55% (inactive),20.6% (inactive)
Cc1ccc2nc(-c3ccc(S(=O)(=O)N4CCOCC4)cc3)cn2c1,591,-9.3% (inactive),-9.3% (inactive),96.7,7.4% (inactive),89.1,-0.0874 (active),1e-05 (inactive),0.00713 (inactive),5.63% (inactive),-13.9% (inactive)
COc1ccc(CCNC(=O)C2CCCN(c3nn4c(=O)cc(C)nc4s3)C2)cc1OC (centres undefined),371,-4% (inactive),10.8% (inactive),94.9,-9% (inactive),100,-0.403 (inactive),-5.9e-05 (inactive),0.0045 (inactive),19.7% (inactive),16.7% (inactive)
COc1ccc(-n2c(N)c(C(=O)NCc3ccco3)c3nc4ccccc4nc32)c(OC)c1,737,-6% (inactive),-0.1% (inactive),97.9,27.3% (inactive),102,-0.246 (inactive),-4.5e-06 (inactive),0.00521 (inactive),6.27% (inactive),7.88% (inactive)
